# Shown are actives, neighbours in structure and some others; about 2.4% of the full set was active somewhere.
# D2 ag-1 – agonists of human D2 dopamine receptor | P14416 | HEK293 T-REx D2 cells, calcium flux agonist mode | activation, % at 2 µM | actives 0.53% (n = 340,000);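 active = activation over 3 SD above normal in the single-dose calcium agonist read, cut at about 30% in these data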
# Target sequence (P14416 whole entry, looked up): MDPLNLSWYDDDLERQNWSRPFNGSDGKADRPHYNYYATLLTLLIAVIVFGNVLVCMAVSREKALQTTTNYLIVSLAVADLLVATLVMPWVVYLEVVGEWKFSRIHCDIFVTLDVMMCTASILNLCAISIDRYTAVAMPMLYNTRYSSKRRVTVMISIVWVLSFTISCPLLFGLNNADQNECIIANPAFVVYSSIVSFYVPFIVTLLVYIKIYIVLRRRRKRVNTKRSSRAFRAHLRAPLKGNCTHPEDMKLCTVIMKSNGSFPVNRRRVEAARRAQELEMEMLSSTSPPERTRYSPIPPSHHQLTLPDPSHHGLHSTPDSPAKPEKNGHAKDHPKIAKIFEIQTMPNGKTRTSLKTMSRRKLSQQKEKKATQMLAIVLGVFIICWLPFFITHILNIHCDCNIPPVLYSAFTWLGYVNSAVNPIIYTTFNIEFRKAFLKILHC
#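 Agonism scored from kinetic calcium signal (1 read/sec, 180 s) following compound pin transfer, after a 10 s baseline. Cells: HEK293 Trex line expressing inducible D2 receptor coupled to calcium, dye-loaded after overnight culture at 30 C.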
# D2 antag – antagonists of human D2 dopamine receptor; AID 485344; actives 2% (n = 340,000); P14416; inhibition, % at 10 µM; HEK293 TREx D2 cells, calcium flux, dopamine EC80; in the data active = inhibition above about 30%; inactive = below that, where a call was filed
#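 Cells plated overnight at 30 C with tetracycline; no-wash calcium dye, 30–90 min RT; 10 s baseline; compound pinned; 180 s read; EC80 dopamine added; another 180 s read.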
# D2 ag-2 – agonists of human D2 dopamine receptor (beta-arrestin). P14416. DiscoveRx PathHunter D2 beta-arrestin, luminescence, 90 min; 100% = 57 uM dopamine signal. activation, % (no concentration beside the values). actives 0.084% (n = 360,000); in the data active = activation above about 40%
#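 DiscoveRx PathHunter D2 beta-arrestin cells (2,100/well) attached overnight, then compound-stimulated 90 min at 37 C in HBSS/10 mM HEPES/0.1% Tween-20 buffer; beta-galactosidase complementation read by luminescence after 1 h at ambient temperature. Dopamine 57 uM final (EC100) as control.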
# D2 PAM-1 – positive allosteric modulators of human D2 dopamine receptor | P14416 | AID 485347 | potentiation, % at 10 µM | HEK293 T-REx D2, calcium flux, EC20 dopamine potentiation | actives 0.34% (n = 340,000);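 active = potentiation over 3 SD above the plate norm, cut at about 30% in these data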
#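 Potentiation of an EC20 dopamine calcium response is measured in a force-coupled, tetracycline-inducible Hek293 Trex D2 line. Compound-only kinetic reads over 180 s flag agonists before dopamine addition.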
# D2 PAM-2 – positive allosteric modulators of human D2 dopamine receptor; DiscoveRx D2 beta-arrestin cells, luminescence, 90 min; 100% = 57 uM dopamine signal; potentiation, % (test concentration not listed); actives 0.23% (n = 360,000); in the data active = potentiation above about 50%
#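 D2 cells co-treated with compound plus 50 nM dopamine (EC20) for 90 min at 37 deg C to detect potentiation. Beta-arrestin recruitment was read as enzyme-fragment luminescence after 1 h at ambient temperature. Full response was set by 57 uM dopamine.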
# Numbers stand for hits; 0 = inactive; ? = inconclusive; - = no result given.
SMILES,D2 ag-1,D2 antag,D2 ag-2,D2 PAM-1,D2 PAM-2
COc1ccc(N2CCN(C(=O)CSc3nnnn3C3CC3)CC2)cc1,0,32,0,0,0
CC(=O)c1cccc(NC(=O)C(C)OC(=O)c2ccc(-n3cnnn3)cc2)c1 (configuration not stated),0,0,0,0,0
Cn1nccc1/C=C(/C#N)S(=O)(=O)c1ccccc1,0,31,0,0,0
Cc1ccc(Nc2c(-c3ccc(C)o3)nc3ncccn23)cc1,0,0,0,0,0
O=C(c1ccccc1Cl)n1nc(-c2cccnc2)nc1NCc1ccc(F)cc1,0,-,-,0,-
CC(C)(C)CC(=O)Nc1cc2c3c(c1)CCC(=O)N3CCC2,0,35.3,0,0,0
CN(CCOc1ccc(Cl)cc1)C(=O)c1ccc(S(=O)(=O)N2CCOCC2)cc1,0,0,0,0,0
CCc1ccc(S(=O)(=O)Nc2ccc3[nH]c(=O)sc3c2)cc1,0,-,-,0,-
COCCCNC(=O)CNC(=O)c1nn(-c2ccc(OC)c(Cl)c2)c(=O)c2ccccc12,0,50.0,0,0,0
Cc1c(CNCc2ccc(OC(C)C)cc2)c(C(=O)O)c(C)n1Cc1ccc(Cl)cc1,0,-,-,0,-
Cn1c(SCC(=O)Nc2ccc(Cl)cc2F)nnc1-c1ccco1,0,40.4,0,0,0
O=C(NC1CCCCC1)c1cc(-c2ccccc2Cl)on1,0,0,0,0,0
COc1ccc(CCn2c(C3CCCCC3)nc3c(c(=O)c4ccccc4n3C)c2=O)cc1,0,0,0,0,0
CC(C)CCNC(=O)C(=O)Nc1c2c(nn1-c1ccc(Cl)cc1)CSC2,-,-,-,0,-
CCC(C)(C)NC(=O)c1ccc2c(c1)N(CC(=O)NC1CCCC1)C(=O)C(C)(C)O2,0,62,0,0,0
Cc1ccc(C(=O)NNC(=O)c2cc(OCC(F)(F)F)ccc2OCC(F)(F)F)cc1,-,32.4,0,0,0
OC(CN1CCNCC1)Cn1ccc2ccccc21 (configuration not stated),0,0,-,0,-
c1ccc(Cc2cc[n+](Cc3ccccn3)cc2)cc1,0,42.0,0,0,0
COc1ccc(CCNC(=O)CSc2nnnn2-c2cccc(C(C)=O)c2)cc1OC,0,-,-,0,-
S=C(Nc1ccccc1)NC1CCN(Cc2ccccc2)CC1,0,92,0,0,0
C/C=C(\C)CN1CCN(c2cccc(C)c2C)CC1,0,85,0,0,0
CCN(Cc1ccccc1)S(=O)(=O)c1cc(C(=O)Nc2cc(Cl)cc(Cl)c2)ccc1F,-,-,-,0,-
O=C(Nc1ccc(Cl)cc1Cl)c1cc(S(=O)(=O)N2CCC3(CC2)OCCO3)ccc1F,0,-,-,0,-
Cc1ccsc1C=Nc1ccc(O)cc1,0,0,?,0,75.0
Cc1nc2ccccc2c2oc(C(=O)NCCCN3CC(C)CC(C)C3)cc12 (configuration not stated),0,0,0,0,0
SMILES,D2 ag-1,D2 antag,D2 ag-2,D2 PAM-1,D2 PAM-2
O=C(O)c1csc(-n2nc(-c3ccccc3)cc2C(F)(F)F)n1,0,48,0,0,0
CCOC(=O)c1ccc(Nc2nnc(C(C)(C)C)c(=O)[nH]2)cc1,0,53,0,0,0
CC(C)OC(=O)c1c(NC(=O)CCC(=O)O)sc2c1CCCCC2,0,0,0,0,0
Cc1ccc(-n2ncc(C#N)c2/N=C/N2CCN(C)CC2)cc1,0,37,0,0,0
CCOC(=O)Cn1c(=O)c2c(nc(N3CCOCC3)n2C)n(C)c1=O,0,38.7,0,0,0
O=C(Nc1cc(C(F)(F)F)ccc1-n1cncn1)c1ccc(F)cc1Cl,0,34.8,0,0,0
CN(CCOc1ccccc1)CC(O)COc1ccccc1 (configuration not stated),0,51,0,0,0
COc1ccccc1C(=O)Nc1cccc(C(=O)OCc2cc(=O)n3cc(C)sc3n2)c1,0,-,-,0,-
Cc1cccc(N(C)S(=O)(=O)c2nnc(NC(=O)C(C)Oc3ccccc3)s2)c1 (configuration not stated),0,-,-,0,-
O=C(Cc1ccccc1[N+](=O)[O-])NCCc1ccc(F)cc1,0,0,0,0,0
Cn1c(=NC(=O)c2ccc(S(=O)(=O)N3CCCc4ccccc43)cc2)sc2cc(S(C)(=O)=O)ccc21,0,0,0,0,0
O=[N+]([O-])c1ccccc1-c1ccc(CN2CCN(c3ccccc3)CC2)o1,0,52,?,0,0
CN(C(=O)Nc1ccccc1)C1CCCc2ccccc21 (configuration not stated),0,30,0,0,0
O=C(CCCc1ccccc1)NC1CC(=O)N(c2ccc(F)cc2)C1 (configuration not stated),0,-,-,-,-
Cc1cccc(N2CCN(C(=O)c3sc4nc5n(c(=O)c4c3C)CCC5)CC2C)c1 (configuration not stated),0,-,-,0,-
COc1ccc(/C=C/C(=O)O/N=C(\N)c2ccccc2)cc1OC,0,0,0,0,52
COc1ccccc1CNC(=O)C(Cc1ccccc1)NS(=O)(=O)c1ccc2c(c1)CCN2C(C)=O (configuration not stated),0,-,-,0,-
CCOC(=O)c1c(S(=O)(=O)N2CCCC(C(=O)N3CCN(c4cccc(C)c4C)CC3)C2)c(C)n(C)c1C (configuration not stated),0,-,-,0,-
CCCCn1c(S(=O)(=O)O)nc2ccccc21,0,33.1,0,0,0
OC(CN1CCN(c2ccccc2)CC1)Cn1c2ccccc2c2ccccc21 (configuration not stated),0,0,0,0,0
COC(=O)c1cc(C(=O)OC)cc(-n2c(C)cc(C(=O)CC#N)c2C)c1,0,33,0,0,0
O=C(Nc1cccs1)Nc1ccccc1Cl,0,0,0,0,0
COc1ccc(C)cc1NC(=O)CSc1nnc(-c2cc3cccc(OC)c3o2)n1N,0,35.1,0,0,0
Cc1ccc2c(c1)-c1onc(C(=O)N3CCN(c4ccc(Cl)cc4)CC3)c1CO2,0,-,-,0,-
CCC(C)n1c(=N)c(C(=O)NCc2ccco2)cc2c(=O)n3cc(C)ccc3nc21 (configuration not stated),-,-,-,0,-
COCCN(C(=O)COC(=O)/C=C/c1ccc(C(F)(F)F)cc1)c1c(N)n(Cc2ccccc2)c(=O)[nH]c1=O,0,45,0,0,0
CC(O)C(O)C(O)C(O)C1NCCS1 (configuration not stated),0,78.9,0,0,0
Cc1ccc(C)c(N2CCN(C(=O)c3cc4c(=O)n(Cc5ccco5)ccc4nc3C)CC2)c1,0,-,-,0,-
CCCCC(=O)Nc1nnc(S(=O)(=O)N(CC)c2cc(C)cc(C)c2)s1,0,-,-,0,-
COc1ccc(-c2cn3nc(N4CCCC(C(=O)NCc5ccc(Cl)cc5)C4)sc3n2)cc1 (configuration not stated),-,-,-,0,-

# Source: PubChem
